The text below walks through data of PubChem BioAssay AID2314 (National Center for Advancing Translational Sciences (NCATS), 2010).

Each structure is given as a SMILES string. The whole screen tested about 300,000 compounds, of which about 37,000 (12%) were called active. This is one part of a sample in which actives are shown more often than they occur. No stated cut-off is given here; in the data, active means max response mostly above about 13% (no sharp cut-off); inactive means mostly below about 14%.

This test in a line: Cycloheximide Counterscreen for Small Molecule Inhibitors of Shiga Toxin. Further: read at 38.3 µM for the half of the compounds with a filed dose; 0% is about no effect. Particulars: cell reporter, cycloheximide protein synthesis inhibition counterscreen; hits give high values. (In general: A counterscreen serves to expose hits that act by an unwanted route or on another target.)
With `CCN(CC)c1ccc(NC(=O)c2ccc(Cl)nc2)cc1`, the max response was 16.7% (active).

Regarding `CCNS(=O)(=O)c1ccc(NC(=O)Nc2cccc(OC)c2)cc1`, the max response was 10.4% (inactive).

On to `Cc1ccc(CNC(=O)Cc2cn(C)c3ccccc23)cc1`, for which the max response is 11.6% (inactive).

Consider `Cc1nnc(N(Cc2ccco2)C(=O)c2ccno2)s1`, for which the max response is -2.88% (inactive).

On to `Cc1cc(C)c[n+](-c2nc3ccccc3nc2[N-]S(=O)(=O)c2cccs2)c1`, for which the max response was -0.756% (inactive).

Regarding `Cc1cc(C)c(NC(=O)CS(=O)CC(=O)Nc2cccnc2)c(C)c1` (stereo not given), the max response is 3.39% (inactive).

As to `CC1(C)C2CCC1(CS(=O)(=O)NCCc1c[nH]c3ccccc13)C(=O)C2` (stereo not given), the max response was -4.31% (inactive).

With `NC(=O)CCN1CCN(S(=O)(=O)/C=C/c2ccccc2)CC1`, the max response was -9.41% (inactive).

Take `COc1ccc(C2/C=C\CN(Cc3ccco3)C(C)C(=O)N2Cc2ccc(F)cc2)cc1` (stereo not given): the max response is 10.6% (inactive).

`O=C(NCc1ccncc1)C(=O)NCC1OCCN1S(=O)(=O)c1ccc(Br)cc1` (stereo not given): the max response was -5.83% (inactive).

For the compound `Cc1nc(COc2cccc(Cl)c2)sc1C(=O)/C=C/N(C)C`, the max response is 40.9% (active).

`O=c1[nH]cccc1-c1nc2ccccc2n1Cc1ccc(Cl)cc1`: the max response is -10.6% (inactive).

Turning to `COc1cccc(C(=O)NNC(=O)c2cccc(F)c2)c1`, the max response was 26.6% (active).

`CNC[C@H](CC1CCCCC1)NC[C@H](NCCC1CCCC1)[C@H](C)O`: the max response was -3.05% (inactive).

`Nc1scc(-c2ccncc2)c1Cl`: the max response is 26% (active).

With `O=C(O)CN1CCN(C(c2ccccc2)c2ccccc2)CC1`, the max response is -0.558% (inactive).

For the compound `CC(=O)c1ccc(OCCN2CCOCC2)cc1`, the max response was 3.75% (inactive).

For the compound `Cc1ccc(-c2noc(CCC(=O)Nc3ccccc3N3CCN(C)CC3)n2)cc1`, the max response was 3.85% (inactive).

For `C=CCNC(=O)c1ccccc1NC(=O)c1ccc(Cl)c(S(=O)(=O)Nc2cccc(C)c2C)c1`, the max response was 1.27% (inactive).

For `O=C(NCc1cn2ccsc2n1)Nc1cccc(Cl)c1`, the max response was -2.26% (inactive).

Take `O=C(NC(Nc1nc2ccc([N+](=O)[O-])cc2s1)(C(F)(F)F)C(F)(F)F)c1ccccc1`: the max response is 0.792% (inactive).

Regarding `Cn1c2ccc(F)cc2c2nnc(NN)nc21`, the max response is 0.49% (inactive).

`O=C(CSC(=S)N1CCOCC1)c1ccccc1`: the max response is 19% (active).

For `CC(=O)c1ccc(N2CCN(C(=O)C3CCN(S(=O)(=O)c4ccc5c(c4)CC(C)N5C(=O)C4CC4)CC3)CC2)cc1` (stereo not given), the max response is -0.93% (inactive).

For the compound `CNC(=O)c1csc(-c2ccccc2)n1`, the max response is 13.6% (active).

As to `CN(/C(=N/S(=O)(=O)c1cccs1)c1ccccc1)c1ccc(O)cc1`, the max response was 11.5% (inactive).

As for `Cc1ccc(-c2noc(-c3ccccc3C(=O)NCC3CCCO3)n2)cc1` (stereo not given), the max response was 27.2% (active).

Consider `CCOCC(=O)NCc1ccc2c(c1)cc(C)n2C`, for which the max response is 0.782% (inactive).

For `Cc1cc(=O)oc2c(C)c(OC(C)C(=O)NC3CCN(Cc4ccccc4)CC3)ccc12` (stereo not given), the max response was -2.67% (inactive).

In the case of `Cc1cccc(NC(=S)Nc2ccc(Br)cc2)c1`, the max response is 18.4% (inactive).

As to `CCOc1ccc(NC(=O)CCNC(=O)c2ccc(Br)cc2)cc1`, the max response was 17.2% (inactive).

For the compound `Clc1ccc(-c2cc(C3CCNCC3)[nH]n2)c(Cl)c1`, the max response is 9.48% (inactive).

Turning to `CCn1c(SCC(=O)Nc2ccc3c(c2)OCCO3)nc2c(c1=O)SC(C)C2` (stereo not given), the max response is -2.67% (inactive).

In the case of `CN(C)S(=O)(=O)c1ccc2oc(SCC(=O)Nc3ccccc3F)nc2c1`, the max response was 40% (active).

`CCOc1ccc(NC(=O)c2cccc3c2C(=O)N(CC2CCCO2)C3)cc1` (stereo not given): the max response was 8.04% (inactive).

Turning to `CC(=O)Nc1ccc(NC(=O)CC2CCCC2)cc1`, the max response is 20.7% (active).

With `CC(O)C(NS(=O)(=O)c1ccc(Cl)cc1)C(=O)OCc1cc([N+](=O)[O-])cc2c1OCOC2` (stereo not given), the max response is -0.904% (inactive).

In the case of `CCOc1cc(NC(=O)Nc2ccccc2)c(OCC)cc1NC(=O)CC`, the max response is -3.19% (inactive).

As for `O=C(NCc1ccccc1Cl)C1CCN(S(=O)(=O)c2cccc3nonc23)CC1`, the max response was 7.56% (inactive).

`CCOc1ccccc1N1CN(Cc2ccccc2)CNC1=S`: the max response was -1.15% (inactive).

In the case of `Cc1ccc2cc(CCNC(=O)c3c(-c4ccccc4Cl)noc3C)c(=O)[nH]c2c1`, the max response was -3.51% (inactive).

`Cc1ccc(CN(C)Cc2cc(=O)oc3cc(C)c(Cl)cc23)cc1`: the max response is 8.9% (inactive).

For `O=C(CNC(=O)c1ccco1)OCC(=O)c1ccccc1`, the max response is 19.9% (inactive).

As to `CCC(=O)Nc1sc(C(=O)Nc2ccccc2)c(C)c1C(=O)OC`, the max response was 6.77% (inactive).

As for `CCOC(=O)c1c(N=CN(C)C)c(C#N)c2n1CCCC2`, the max response was -4.22% (inactive).

In the case of `O=C1CCC(=O)N(O)CCCCCNC(=O)CCC(=O)N(O)CCCCCNC(=O)CCC(=O)N(O)CCCCCN1`, the max response is -3.2% (inactive).

As to `Cc1ccc(-c2cc(N)on2)cc1`, the max response is 21% (active).

With `O=C(Cn1cnc2ccccc21)Nc1ccccc1-c1ccccc1`, the max response was -3.38% (inactive).

`CCC(C)N1CC(=O)N2Cc3[nH]c4ccccc4c3C[C@H]2C1=O` (stereo not given in full): the max response is -5.44% (inactive).

Regarding `Clc1ccc(C2[C@H]3CN(CC4CCCCC4)[C@H](c4ccccc4)C34CC2(c2cccnc2)C4)cn1` (stereo not given in full), the max response is -6.35% (inactive).

On to `Cc1cccn2cc(-c3cccc(S(=O)(=O)N4CCCCC4)c3)nc12`, for which the max response was 15.4% (active).

`O=C(CN1CCOCC1)Nc1c(Cl)cc(Cl)cc1Cl`: the max response was -2.9% (inactive).

With `O=C(COC(=O)c1ccc(S(=O)(=O)Nc2ccccc2)cc1)NCC1CCCO1` (stereo not given), the max response is -1.31% (inactive).

`CCCN1C2=C(C(=O)CCC2)C(c2ccc(O)c(Br)c2)C2=C1CCCC2=O`: the max response is -1.08% (inactive).

Consider `CCCCN(CC)C(=O)c1ccccc1Oc1ccccc1`, for which the max response was -1.52% (inactive).

Turning to `CCOC(=O)C1(Cc2ccccc2C(F)(F)F)CCN(C(=O)c2cc(C)n(C)n2)CC1`, the max response was 31.4% (active).

Consider `COc1cccc(NC(=O)C2CCCN(c3ncnc4c3nc3n4CCCCC3)C2)c1` (stereo not given), for which the max response was 9.28% (inactive).

As to `COc1cc(C2NC(=O)NC(c3ccccc3)=C2C(C)=O)c(Br)cc1OCC(N)=O` (stereo not given), the max response was -1.35% (inactive).

Turning to `CCOc1cc(C(=S)N2CCOCC2)ccc1O`, the max response was -1.42% (inactive).

Take `COc1ccc2oc(=O)c(C(=O)N3CCCc4ccccc43)cc2c1`: the max response was 0.681% (inactive).
